The nature of assay [1]: p53 stabilisation in HPV-positive human cells, imaging, p53-positive nuclei imaging, 24 h, 48 h (AID 1508601). The following applies: 24/48 h.
Assay [2] has as its target Cellular tumor antigen p53 (Homo sapiens) (UniProt P04637). The assay is described as above. The following applies: 24/48 h, stronger effect = higher value.
The mark [3] stands for this setting: measured here: cell number at 24 h, Library stock concentration: 80 uM.
The mark [4] stands for this setting: measured here: cell number at 24 h, Library stock concentration: 400 uM.
The mark [5] stands for this setting: measured here: cell number at 24 h, Library stock concentration: 2 mM.
[6] abbreviates: measured here: cell number at 24 h, Library stock concentration: 10 mM.
Where [7] appears, read: measured here: cell number at 48 h, Library stock concentration: 80 uM.
Setting [8] is: measured here: cell number at 48 h, Library stock concentration: 400 uM.
Setting [9] is: measured here: cell number at 48 h, Library stock concentration: 2 mM.
Where [10] appears, read: measured here: cell number at 48 h, Library stock concentration: 10 mM.
The mark [11] stands for this setting: Library stock concentration: 80 uM.
The mark [12] stands for this setting: Library stock concentration: 400 uM.
[13] abbreviates: Library stock concentration: 2 mM.
[14] abbreviates: Library stock concentration: 10 mM.
Setting [15] is: measured here: p53 positive nuclei at 24 h, Library stock concentration: 80 uM.
Setting [16] is: measured here: p53 positive nuclei at 24 h, Library stock concentration: 400 uM.
The mark [17] stands for this setting: measured here: p53 positive nuclei at 24 h, Library stock concentration: 2 mM.
Where [18] appears, read: measured here: p53 positive nuclei at 24 h, Library stock concentration: 10 mM.
[19] abbreviates: measured here: cell number at 24 h, concentration not given here.
[20] abbreviates: measured here: cell number at 48 h, concentration not given here.
[21] abbreviates: measured here: p53 positive nuclei at 24 h, concentration not given here.

Several values for one entry are separate records, joined by “and”; a condition that tells them apart may be missing. Identical values can stand only once. Screen size: about 5,700 compounds; about 85 (1%) were called active. No stated cut-off is given here; in the data, active means p53-positive nuclei above about 36% (passing the limit was not always enough); inactive means the rest. What follows is part of a selection rich in actives, with near analogues and random picks from the rest.

Sequence of Cellular tumor antigen p53 (Homo sapiens) (P04637 whole entry, looked up): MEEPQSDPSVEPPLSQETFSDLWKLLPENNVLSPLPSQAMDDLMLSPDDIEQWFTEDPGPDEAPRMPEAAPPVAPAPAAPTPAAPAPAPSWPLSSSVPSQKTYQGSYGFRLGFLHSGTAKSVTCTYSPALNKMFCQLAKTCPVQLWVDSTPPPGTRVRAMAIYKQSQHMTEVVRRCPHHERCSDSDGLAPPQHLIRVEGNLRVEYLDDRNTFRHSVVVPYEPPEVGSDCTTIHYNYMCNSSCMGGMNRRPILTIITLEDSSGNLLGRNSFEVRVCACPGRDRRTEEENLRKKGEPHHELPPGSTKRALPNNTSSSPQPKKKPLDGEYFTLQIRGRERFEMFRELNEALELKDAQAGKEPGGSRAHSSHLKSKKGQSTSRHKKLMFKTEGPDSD

With `c1cc(NCCc2c[nH]c3ccccc23)cc(Nc2ccncc2)c1`, the nuclei count, normalised in assay [1] (setting [3]) was found to be 103%; in assay [1] (setting [4]), 107%; in assay [1] (setting [5]), 107%; in assay [1] (setting [6]) it was 91.3%; in assay [1] (setting [7]) it was 101%; in assay [1] (setting [8]), 107%. Moreover, the nuclei count, normalised in assay [1] (setting [9]) amounted to 108%; in assay [1] (setting [10]), 77.6%. The p53-positive nuclei, normalised in assay [2] (setting [11]) is -0.0385% (inactive); in assay [2] (setting [12]) it was -0.0904% (inactive); in assay [2] (setting [13]) it was -0.152% (inactive); in assay [2] (setting [14]), -0.0614% (inactive); in assay [2] (setting [15]) it was -0.148%; in assay [2] (setting [16]), -0.0802%. Further, the p53-positive nuclei, normalised in assay [2] (setting [17]) is 0.142%; in assay [2] (setting [18]) it was -0.0614%.

With `COc1ccc(CN2CCN(c3nccc(-c4c(C)nn(C)c4C)n3)CC2=O)cc1`, the nuclei count, normalised in assay [1] (setting [19]) amounted to 101%; in assay [1] (setting [20]) it was 105%. Further, the p53-positive nuclei, normalised is -0.125% (inactive) in assay [2] (concentration not given here) and -0.147% in assay [2] (setting [21]).

With `CN(C)CCC(CSc1ccccc1)Nc1ccc(S(=O)(=O)NC(=O)c2ccc(N3CCN(Cc4ccccc4-c4ccc(Cl)cc4)CC3)cc2)cc1[N+](=O)[O-]` (stereo not given), the nuclei count, normalised in assay [1] (measured here: cell number at 24 h, Library stock concentration: 500 nM) was 120%; in assay [1] (measured here: cell number at 24 h, Library stock concentration: 1.5 uM), 122%; in assay [1] (measured here: cell number at 24 h, Library stock concentration: 4.6 uM), 117%; in assay [1] (measured here: cell number at 24 h, Library stock concentration: 13.7 uM) it was 121%; in assay [1] (measured here: cell number at 24 h, Library stock concentration: 41 uM), 117%; in assay [1] (setting [3]), 111% and 86.3%. Moreover, the nuclei count, normalised in assay [1] (measured here: cell number at 24 h, Library stock concentration: 123 uM) was 117%; in assay [1] (measured here: cell number at 24 h, Library stock concentration: 370 uM), 117%; in assay [1] (setting [4]), 109% and 85.3%; in assay [1] (measured here: cell number at 24 h, Library stock concentration: 1.111 mM) it was 113%; in assay [1] (setting [5]), 113% and 92.5%; in assay [1] (measured here: cell number at 24 h, Library stock concentration: 3.33 mM) it was 105%. The nuclei count, normalised in assay [1] (measured here: cell number at 24 h, Library stock concentration: 3.333 mM) was 127%; in assay [1] (setting [6]) it was 111% and 80.6% and 116%; in assay [1] (measured here: cell number at 48 h, Library stock concentration: 500 nM), 112%; in assay [1] (measured here: cell number at 48 h, Library stock concentration: 1.5 uM), 111%; in assay [1] (measured here: cell number at 48 h, Library stock concentration: 4.6 uM) it was 112%; in assay [1] (measured here: cell number at 48 h, Library stock concentration: 13.7 uM), 117%. Also, the nuclei count, normalised in assay [1] (measured here: cell number at 48 h, Library stock concentration: 41 uM) was 114%; in assay [1] (setting [7]), 99.7% and 87.7%; in assay [1] (measured here: cell number at 48 h, Library stock concentration: 123 uM) it was 112%; in assay [1] (measured here: cell number at 48 h, Library stock concentration: 370 uM), 113%; in assay [1] (setting [8]), 97.6% and 86%; in assay [1] (measured here: cell number at 48 h, Library stock concentration: 1.111 mM) it was 112%. Further, the nuclei count, normalised in assay [1] (setting [9]) was 98% and 96.4%; in assay [1] (measured here: cell number at 48 h, Library stock concentration: 3.33 mM) it was 102%; in assay [1] (measured here: cell number at 48 h, Library stock concentration: 3.333 mM), 126%; in assay [1] (setting [10]), 106% and 92.8% and 127%. The p53-positive nuclei, normalised is -0.0213% (inactive) in assay [2] (Library stock concentration: 500 nM); 0.0237% (inactive) in assay [2] (Library stock concentration: 1.5 uM); 0.0183% (inactive) in assay [2] (Library stock concentration: 4.6 uM); -0.104% (inactive) in assay [2] (Library stock concentration: 13.7 uM); -0.0533% (inactive) in assay [2] (Library stock concentration: 41 uM); 0.0591% (inactive) and -0.273% (inactive) in assay [2] (setting [11]). Also, the p53-positive nuclei, normalised in assay [2] (Library stock concentration: 123 uM) is -0.176% (inactive); in assay [2] (Library stock concentration: 370 uM) it was -0.136% (inactive); in assay [2] (setting [12]) it was 0.0679% (inactive) and 0.126% (inactive); in assay [2] (Library stock concentration: 1.111 mM), -0.092% (inactive); in assay [2] (setting [13]) it was -0.0104% (inactive) and 0.232% (inactive); in assay [2] (Library stock concentration: 3.33 mM) it was -0.445% (inactive). Also, the p53-positive nuclei, normalised is -0.149% (inactive) in assay [2] (Library stock concentration: 3.333 mM); -0.104% (inactive) and 0.208% (inactive) and -0.0111% (inactive) in assay [2] (setting [14]); 0.154% in assay [2] (measured here: p53 positive nuclei at 24 h, Library stock concentration: 500 nM); -0.0609% in assay [2] (measured here: p53 positive nuclei at 24 h, Library stock concentration: 1.5 uM); -0.00335% in assay [2] (measured here: p53 positive nuclei at 24 h, Library stock concentration: 4.6 uM); -0.0575% in assay [2] (measured here: p53 positive nuclei at 24 h, Library stock concentration: 13.7 uM). The p53-positive nuclei, normalised in assay [2] (measured here: p53 positive nuclei at 24 h, Library stock concentration: 41 uM) was 0.00542%; in assay [2] (setting [15]), -0.0528% and -0.0593%; in assay [2] (measured here: p53 positive nuclei at 24 h, Library stock concentration: 123 uM), -0.105%; in assay [2] (measured here: p53 positive nuclei at 24 h, Library stock concentration: 370 uM) it was -0.113%; in assay [2] (setting [16]) it was -0.0967% and 0.0394%; in assay [2] (measured here: p53 positive nuclei at 24 h, Library stock concentration: 1.111 mM) it was -0.104%. Further, the p53-positive nuclei, normalised in assay [2] (setting [17]) is -0.0967% and 0.437%; in assay [2] (measured here: p53 positive nuclei at 24 h, Library stock concentration: 3.33 mM), 0.0238%; in assay [2] (measured here: p53 positive nuclei at 24 h, Library stock concentration: 3.333 mM), -0.165%; in assay [2] (setting [18]), -0.00444% and -0.0479% and 0.0019%.

With `CCCCC[C@@](C)(O)/C=C/[C@H]1[C@H](O)CC(=O)[C@@H]1C/C=C\CCCC(=O)O`, the nuclei count, normalised in assay [1] (setting [19]) is 101%; in assay [1] (setting [20]), 105%. The p53-positive nuclei, normalised in assay [2] (concentration not given here) was -0.0639% (inactive); in assay [2] (setting [21]) it was 0.0947%.

For the origin of these results see PubChem BioAssay AID1508601 (ICCB-Longwood Screening Facility, Harvard Medical School, 2020).
